Calls of active or inactive are those of the source.
Key:
[1] = small molecules captured by biotinylated probe aFSTL3 – biochemical, small-molecule microarray, fluorescence 635/667, stem cell growth factor project, primary screen (AID 1064); details: higher = more signal;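 note: measures binding of the biotinylated anti-FSTL3 antibody to printed compounds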
[2] = binders from COS7 lysate, DM2A8 probe, primary screen, torsin A project, cell lysate, small-molecule microarray, fluorescence 635/667 (AID 1065); details: higher = more signal, COS7 lysate expressing mutant human TOR1A
[3] = small molecules captured by biotinylated probe aFGF2 – biochemical, small-molecule microarray, fluorescence 635/667, stem cell growth factor project, primary screen (AID 1067); details: higher = more signal;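 note: measures binding of biotinylated aFGF2 protein to printed compounds on slides; z-score merges feature fluorescence and signal-to-noise across triplicate slides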
[4] = small molecules captured by biotinylated probe aFGF10 – biochemical, small-molecule microarray, fluorescence 635/667, stem cell growth factor project, primary screen (AID 1071); details: higher = more signal;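 note: score merges 667 nm spot intensity and signal to noise from triplicate slides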
[5] = target: Neurogenic locus notch homolog protein 2 (Homo sapiens) (UniProt Q04721); assay: small molecules binding Notch2 protein – biochemical, small-molecule microarray, 635 nm fluorescence, stem cell growth factors, primary screen (AID 1073); details: higher = more signal
[6] = target: Pro-neuregulin-1, membrane-bound isoform (Homo sapiens) (UniProt Q02297); assay: small molecules binding neuregulin-1 protein – biochemical, small-molecule microarray, fluorescence 635/667, psychiatric disease protein project, primary screen (AID 1075); details: NRG1 binding, 635 nm fluorescence, higher = more signal;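 note: score combines 667 nm spot fluorescence with signal to noise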
[7] = test system: Neuregulin-1 EGF-like domain; assay: small molecules binding NRG1 EGF domain – biochemical, small-molecule microarray, 635 nm fluorescence, primary screen (AID 1081); details: higher = more signal;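 note: binding of the protein to compounds printed on small-molecule microarray slides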
[8] = FRG1 expression reporter modulators in myotubes – cell-based, C2C12 myotubes, firefly/Renilla luciferase, luminescence, FRG1 inhibition for FSHD, primary screen (AID 1084); details: FRG1 promoter luciferase, higher = more signal, called active from +8 up or from −8 down
[9] = small molecules captured by biotinylated probe aFST – biochemical, small-molecule microarray, fluorescence 635/667, stem cell growth factor project, primary screen (AID 1086); details: higher = more signal;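 note: score merges 667 nm fluorescence with signal-to-noise of each printed compound spot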
[10] = binders of probe aHhip on microarray, primary screen, stem cell growth factor project, biochemical, small-molecule microarray, fluorescence 635/667 (AID 1087); details: higher = more signal;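 note: score merges spot fluorescence at 667nm with spot signal to noise ratio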
[11] = test system: PRMT1 (protein arginine N-methyltransferase 1); assay: small molecules binding arginine methyltransferase PRMT1 – biochemical, small-molecule microarray, 635 nm fluorescence, primary screen (AID 1088); details: higher = more signal;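 note: binding of Prmt1 protein to compounds spotted on small-molecule microarray slides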
[12] = growth effects on S. cerevisiae YJM789 – YJM789 clinical isolate, OD600, 24 h, basal, primary screen (AID 1089); details: higher = more signal, called active from +8 up or from −8 down;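 note: growth of clinical yeast isolate S. cerevisiae YJM 789 seeded 1000 cells per well; test concentration not given here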
[13] = S. pombe growth modifiers, basal conditions – strain 972, OD600, 24 h, no modulator, primary screen (AID 1090);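 note: basal condition with compound alone and no growth modifier present; test concentration not given here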; details: S. pombe 972 growth, higher = more signal, called active from +8 up or from −8 down
[14] = budding yeast growth modifiers under rapamycin – strain BY4716, OD600, 96 h, primary screen (AID 1091); note: test concentration not given here; details: S. cerevisiae BY4716 + rapamycin, higher = more signal, called active from +8 up or from −8 down
[15] = target: Torsin-1A-interacting protein 2 (Homo sapiens) (UniProt Q8NFQ8); assay: small molecules binding lysate-expressed LULL1 – cell lysate, human LULL1 lysate, 635/667 nm fluorescence, primary screen (AID 1092); details: small-molecule microarray, hLULL1 lysate binding, 635 nm fluorescence; higher = more signal;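 note: probe is lysate of COS7 cells overexpressing human LULL1; score merges per-feature 667 nm fluorescence with signal-to-noise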
[16] = optical density change of DRC41 E. coli – strain DRC41, OD650, 24 h, E. coli filamentation project, primary screen (AID 1093);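 note: MC1000 strain lacking acrAB efflux and sulA so SOS filamentation is blocked; test concentration not given here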; details: E. coli DRC41 growth, higher = more signal, called active from +8 up or from −8 down
[17] = probe aLefty2 binding to arrayed compounds – biochemical, biotinylated probe, 635/667 nm fluorescence, primary screen (AID 1094); details: small-molecule microarray, higher = more signal;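 note: score merges spot fluorescence near 667 nm with spot signal-to-noise ratio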
[18] = test system: Noggin (protein binding on small-molecule microarray); assay: small molecules binding Noggin protein – biochemical, 635/667 nm fluorescence, primary screen (AID 1095); details: 635 nm fluorescence, higher = more signal;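 note: score merges 667 nm feature fluorescence with signal to noise over triplicate slides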
[19] = target: Neurogenic locus notch homolog protein 3 (Homo sapiens) (UniProt Q9UM47); assay: small molecules binding NOTCH3 protein – biochemical, 635/667 nm fluorescence, primary screen (AID 1096); details: small-molecule microarray, 635 nm fluorescence, higher = more signal
[20] = probe aEGFR binding to arrayed compounds – biochemical, biotinylated probe, 635/667 nm fluorescence, primary screen (AID 1097); details: small-molecule microarray, higher = more signal;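 note: probe is a biotinylated anti-EGFR antibody binding compounds printed on slides; score combines fluorescence near 667 nm and signal to noise of each spot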

Neurogenic locus notch homolog protein 3 (Homo sapiens), sequence (Q9UM47 whole entry, looked up): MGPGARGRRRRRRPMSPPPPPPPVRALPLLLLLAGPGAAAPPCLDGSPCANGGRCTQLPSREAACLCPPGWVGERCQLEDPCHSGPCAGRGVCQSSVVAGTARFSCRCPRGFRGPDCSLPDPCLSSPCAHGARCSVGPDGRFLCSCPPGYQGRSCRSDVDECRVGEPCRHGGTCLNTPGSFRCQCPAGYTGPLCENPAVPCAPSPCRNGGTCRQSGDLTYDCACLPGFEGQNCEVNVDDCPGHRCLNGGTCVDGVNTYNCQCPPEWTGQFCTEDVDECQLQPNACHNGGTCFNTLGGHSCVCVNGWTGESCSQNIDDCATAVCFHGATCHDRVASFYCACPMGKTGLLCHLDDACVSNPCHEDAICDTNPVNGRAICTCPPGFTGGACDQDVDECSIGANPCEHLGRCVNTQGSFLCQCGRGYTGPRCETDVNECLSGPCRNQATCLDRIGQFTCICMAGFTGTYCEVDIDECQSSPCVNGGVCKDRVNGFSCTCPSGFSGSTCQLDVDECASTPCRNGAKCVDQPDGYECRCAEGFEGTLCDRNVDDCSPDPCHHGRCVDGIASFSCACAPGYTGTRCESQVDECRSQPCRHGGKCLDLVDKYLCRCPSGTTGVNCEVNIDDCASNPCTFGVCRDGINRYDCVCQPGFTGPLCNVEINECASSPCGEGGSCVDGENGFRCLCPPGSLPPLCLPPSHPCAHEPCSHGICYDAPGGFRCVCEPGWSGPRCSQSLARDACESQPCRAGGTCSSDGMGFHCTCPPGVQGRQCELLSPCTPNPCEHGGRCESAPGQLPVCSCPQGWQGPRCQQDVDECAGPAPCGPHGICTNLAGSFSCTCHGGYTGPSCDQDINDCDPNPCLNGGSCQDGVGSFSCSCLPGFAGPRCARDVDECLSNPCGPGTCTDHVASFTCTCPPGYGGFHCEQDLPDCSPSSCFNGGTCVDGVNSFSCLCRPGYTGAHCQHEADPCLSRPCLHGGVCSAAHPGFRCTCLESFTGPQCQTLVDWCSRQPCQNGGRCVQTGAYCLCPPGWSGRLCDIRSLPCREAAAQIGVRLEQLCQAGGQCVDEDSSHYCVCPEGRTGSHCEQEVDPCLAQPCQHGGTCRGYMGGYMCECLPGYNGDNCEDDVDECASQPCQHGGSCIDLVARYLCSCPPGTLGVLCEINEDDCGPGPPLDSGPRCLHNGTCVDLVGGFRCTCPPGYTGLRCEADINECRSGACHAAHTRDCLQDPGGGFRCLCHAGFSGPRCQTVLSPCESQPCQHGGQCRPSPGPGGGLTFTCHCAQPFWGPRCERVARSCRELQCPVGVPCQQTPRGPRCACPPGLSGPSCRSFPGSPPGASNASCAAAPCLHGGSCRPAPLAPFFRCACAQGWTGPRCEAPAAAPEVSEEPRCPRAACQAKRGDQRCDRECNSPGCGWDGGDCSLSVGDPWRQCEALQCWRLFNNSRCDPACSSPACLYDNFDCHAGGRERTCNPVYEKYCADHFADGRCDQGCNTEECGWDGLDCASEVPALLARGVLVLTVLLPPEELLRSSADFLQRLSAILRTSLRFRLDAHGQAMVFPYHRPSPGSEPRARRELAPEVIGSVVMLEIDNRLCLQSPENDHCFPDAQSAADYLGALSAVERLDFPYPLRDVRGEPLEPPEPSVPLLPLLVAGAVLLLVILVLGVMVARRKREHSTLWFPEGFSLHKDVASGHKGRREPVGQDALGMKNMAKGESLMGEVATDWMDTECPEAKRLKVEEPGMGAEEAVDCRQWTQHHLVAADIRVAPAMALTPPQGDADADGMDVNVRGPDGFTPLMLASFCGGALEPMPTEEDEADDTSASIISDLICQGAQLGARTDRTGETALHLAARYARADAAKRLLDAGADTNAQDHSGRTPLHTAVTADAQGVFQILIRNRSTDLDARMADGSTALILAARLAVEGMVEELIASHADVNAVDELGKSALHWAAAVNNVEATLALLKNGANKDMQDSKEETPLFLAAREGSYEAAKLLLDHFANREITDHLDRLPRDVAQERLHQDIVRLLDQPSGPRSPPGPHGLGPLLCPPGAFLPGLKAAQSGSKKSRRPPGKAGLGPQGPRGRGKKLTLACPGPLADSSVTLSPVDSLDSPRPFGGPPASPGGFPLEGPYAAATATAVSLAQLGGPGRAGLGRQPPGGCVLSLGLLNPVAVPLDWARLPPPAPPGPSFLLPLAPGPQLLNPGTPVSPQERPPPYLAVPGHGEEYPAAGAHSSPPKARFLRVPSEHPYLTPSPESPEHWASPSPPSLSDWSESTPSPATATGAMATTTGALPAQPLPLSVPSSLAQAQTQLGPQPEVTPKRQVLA
Pro-neuregulin-1, membrane-bound isoform (Homo sapiens), sequence (Q02297 whole entry, looked up, the tested form may be a part, canonical isoform): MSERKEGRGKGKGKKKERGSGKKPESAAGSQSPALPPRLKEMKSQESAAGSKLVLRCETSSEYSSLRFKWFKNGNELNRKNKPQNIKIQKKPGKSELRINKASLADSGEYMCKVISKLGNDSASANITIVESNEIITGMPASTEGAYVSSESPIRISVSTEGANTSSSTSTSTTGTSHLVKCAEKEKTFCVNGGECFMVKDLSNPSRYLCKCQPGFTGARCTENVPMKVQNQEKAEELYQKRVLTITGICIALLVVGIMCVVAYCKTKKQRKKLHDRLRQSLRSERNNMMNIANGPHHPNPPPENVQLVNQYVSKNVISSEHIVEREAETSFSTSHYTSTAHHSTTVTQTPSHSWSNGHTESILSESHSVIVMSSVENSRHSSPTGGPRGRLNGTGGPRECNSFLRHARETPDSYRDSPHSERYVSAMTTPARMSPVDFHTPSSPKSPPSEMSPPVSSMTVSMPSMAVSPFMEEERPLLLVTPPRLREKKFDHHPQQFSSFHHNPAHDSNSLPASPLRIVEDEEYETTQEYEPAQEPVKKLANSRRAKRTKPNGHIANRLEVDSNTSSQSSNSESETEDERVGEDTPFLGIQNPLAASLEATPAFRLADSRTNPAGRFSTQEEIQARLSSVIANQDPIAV
Torsin-1A-interacting protein 2 (Homo sapiens), sequence (Q8NFQ8 whole entry, looked up): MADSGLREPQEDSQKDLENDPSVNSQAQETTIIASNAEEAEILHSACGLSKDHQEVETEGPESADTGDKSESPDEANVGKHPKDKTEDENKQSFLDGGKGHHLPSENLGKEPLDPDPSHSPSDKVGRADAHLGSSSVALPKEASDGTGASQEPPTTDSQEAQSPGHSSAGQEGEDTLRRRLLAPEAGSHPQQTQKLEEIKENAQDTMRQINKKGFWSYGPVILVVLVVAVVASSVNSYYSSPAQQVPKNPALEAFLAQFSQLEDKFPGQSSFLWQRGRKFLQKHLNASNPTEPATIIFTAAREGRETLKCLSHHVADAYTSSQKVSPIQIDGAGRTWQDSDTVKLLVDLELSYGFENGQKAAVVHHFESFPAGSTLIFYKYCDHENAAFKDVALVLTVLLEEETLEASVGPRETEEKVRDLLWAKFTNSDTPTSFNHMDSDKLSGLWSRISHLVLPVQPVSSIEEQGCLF

Row | Compound | composite z-score [1] | composite z-score [2] | composite z-score [3] | composite z-score [4] | composite z-score [5] | composite z-score [6] | composite z-score [7] | z-score [8] | composite z-score [9] | composite z-score [10] | composite z-score [11] | z-score [12] | z-score [13] | z-score [14] | composite z-score [15] | z-score [16] | composite z-score [17] | composite z-score [18] | composite z-score [19] | composite z-score [20]
1 | O=C(NCc1ccccc1)[C@@]1(Cc2ccccc2)N=C(c2ccc(OCCCO)cc2)O[C@H]1c1ccccc1 | 0.398 | 1.92 | 0.0557 | 0.177 | 1.56 | 1.76 | 1.05 | -2.23 (inactive) | 1.07 | -0.201 | 0.982 | 0.46 (inactive) | -0.666 (inactive) | 23.2 (active) | 3.39 | 0.842 (inactive) | 0.126 | -0.595 | 0.642 | 0.0357
2 | CN1C(=O)C2C=CC(C(O)c3cc(C(F)(F)F)cc(C(F)(F)F)c3)N(N3CCCCC3)C2C1=O (stereo not given) | 0.104 | -0.392 | 0.0173 | 0.395 | 1.41 | 0.416 | 0.892 | 0.215 (inactive) | 0.498 | -0.335 | 1.34 | 1.69 (inactive) | 0.763 (inactive) | 1.63 (inactive) | 2.65 | -0.627 (inactive) | 0.254 | -0.297 | 0.688 | 0.153
3 | COc1ccc(CCN2C(=O)[C@@]3(Cc4ccccc42)c2ccccc2C(=O)N(Cc2ccccc2C(F)(F)F)[C@H]3c2ccc(CO)cc2)cc1 | -0.402 | -0.0678 | -0.128 | -0.106 | -0.112 | -0.112 | 0.791 | 0.453 (inactive) | -0.256 | -0.0994 | 0.67 | 0.276 (inactive) | -0.414 (inactive) | -1.68 (inactive) | 0.568 | -2.33 (inactive) | 0.0077 | 0.451 | -0.39 | -0.276
4 | CC(=O)NCCCC[C@@H]1NC(=O)[C@@H]2C[C@H](C(=O)NCCCCCCNC(=O)CS)[C@H](c3cccc(OCCO)c3)N2C1=O | 0.0659 | 0.311 | -0.0212 | 0.283 | 0.149 | 0.632 | 1.24 | 0.743 (inactive) | 0.414 | -0.299 | 1.55 | -0.531 (inactive) | -0.507 (inactive) | -0.0963 (inactive) | 2.03 | -0.329 (inactive) | 0.498 | 0.452 | 0.249 | -0.112
5 | O=C1NCC(=O)N2[C@@H]1C[C@@H](C(=O)O)[C@H]2c1cccc(OCCO)c1 | 3.93 | 2.65 | 1.02 | 0.935 | 1.82 | 2.97 | 1.53 | 3.17 (inactive) | 3.63 | 3.89 | 1.54 | -0.215 (inactive) | -14.2 (active) | 0.273 (inactive) | 4.93 | 0.0664 (inactive) | 1.81 | 2.31 | 1.03 | 1.41
6 | [N-]=[N+]=NCc1ccccc1[C@@H]1OC(c2ccc(OCCCO)cc2)=N[C@]1(CCS(=O)(=O)c1ccccc1)C(=O)NCc1ccccc1 | 0.985 | 1.05 | 0.289 | 0.76 | 1.5 | 1.74 | 1.32 | -2.83 (inactive) | 1.89 | 0.683 | 1.55 | 0.182 (inactive) | 1.18 (inactive) | 3.49 (inactive) | 3.25 | -0.382 (inactive) | 0.468 | 1.81 | 1.09 | 0.198
7 | C=CCC(OC(C)=O)[C@@H]1[C@@H](N(Cc2ccc(-c3cccc(C(F)(F)F)c3)o2)C(=O)c2ccc(-c3ccccc3)cc2)c2cc(OCCCO)ccc2N1C(=O)c1ccc(-c2ccccc2)cc1 (stereo not given in full) | 0.0961 | -0.233 | -0.0242 | 0.232 | 0.242 | 0.0249 | -0.825 | -0.245 (inactive) | 0.13 | -0.0994 | -0.432 | 0.308 (inactive) | -0.0943 (inactive) | 0.8 (inactive) | 1.03 | -0.801 (inactive) | 0.0869 | -0.29 | -0.147 | -0.15
8 | COc1cc2c(cc1OC)CN(C(=O)[C@H]1[C@@H]3C(=O)O[C@@H](c4ccccc4)[C@@H](c4ccccc4)N3[C@@H](c3ccc(O)cc3)[C@]13C(=O)Nc1ccc(C#CC4=CCCCC4)cc13)CC2 | -0.0904 | 1.36 | 0.088 | 1.24 | 1.24 | 1.33 | 1.21 | -0.139 (inactive) | 0.827 | 0.421 | 1.51 | 0.203 (inactive) | -2.16 (inactive) | 0.563 (inactive) | 2.83 | 1.64 (inactive) | 0.0857 | 1.12 | 0.913 | 0.143
9 | CC(C)(C)OC(=O)CC[C@]1(C(=O)NCC(O)CO)COC(c2ccc(OCCCO)cc2)=N1 (stereo not given in full) | 0.139 | -0.382 | -0.0551 | -0.0211 | 1.13 | 1.97 | 1.21 | 0.555 (inactive) | 1.24 | -0.0645 | 0.281 | 0.65 (inactive) | 1 (inactive) | 0.977 (inactive) | 3.71 | -0.0576 (inactive) | -0.12 | -0.579 | -0.0234 | 0.0287
10 | [N-]=[N+]=NCc1ccccc1[C@@H]1OC(c2ccc(OCCCO)cc2)=N[C@]1(CCS(=O)(=O)c1ccccc1)C(=O)NCCN1CCOCC1 | 0.21 | 0.631 | 0.269 | 0.918 | 1.65 | 1.99 | 1.31 | 1.97 (inactive) | 1.87 | 0.156 | 1.53 | 0.36 (inactive) | 0.517 (inactive) | 0.766 (inactive) | 3.37 | 0.283 (inactive) | 0.0542 | 1.78 | 1.04 | 0.208

Reference: PubChem BioAssay
